# Results as given in PubChem BioAssay (NCI).
# This is part of a sample that, as a whole, favours compounds with a hit. Of some 83,000 tested, about 20% had one in any assay.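 Single-dose data. Exposure time 48 hours. Values below 10 considered active.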 Activity calls are given as the source filed them.
# Columns and labels:
# Assay in all cases: NCI-60 one-dose screen, 48 h (100 = growth as untreated, 0 = no growth, -100 = all killed)
# Settings in all cases: 10 µM unless noted
# HCT-15 colon = tested on: HCT-15 colon
# HT29 colon = tested on: HT29 colon
# SNB-75 CNS = tested on: SNB-75 CNS
# SNB-19 CNS = tested on: SNB-19 CNS
# U251 CNS = tested on: U251 CNS
# SK-MEL-5 melanoma = tested on: SK-MEL-5 melanoma
# UACC-62 melanoma = tested on: UACC-62 melanoma
# LOX IMVI melanoma = tested on: LOX IMVI melanoma
# SK-MEL-28 melanoma = tested on: SK-MEL-28 melanoma
# SK-MEL-2 melanoma = tested on: SK-MEL-2 melanoma
# SN12C renal = tested on: SN12C renal
# UO-31 renal = tested on: UO-31 renal
# TK-10 renal = tested on: TK-10 renal
# ACHN renal = tested on: ACHN renal
# CAKI-1 renal = tested on: CAKI-1 renal
# A498 renal = tested on: A498 renal
# CCRF-CEM leukemia = tested on: CCRF-CEM leukemia
# MOLT-4 leukemia = tested on: MOLT-4 leukemia
# EKVX NSCLC = tested on: EKVX NSCLC
# PC-3 prostate = tested on: PC-3 prostate
Compound,growth (HCT-15 colon),growth (HT29 colon),growth (SNB-75 CNS),growth (SNB-19 CNS),growth (U251 CNS),growth (SK-MEL-5 melanoma),growth (UACC-62 melanoma),growth (LOX IMVI melanoma),growth (SK-MEL-28 melanoma),growth (SK-MEL-2 melanoma),growth (SN12C renal),growth (UO-31 renal),growth (TK-10 renal),growth (ACHN renal),growth (CAKI-1 renal),growth (A498 renal),growth (CCRF-CEM leukemia),growth (MOLT-4 leukemia),growth (EKVX NSCLC),growth (PC-3 prostate)
c1ccc(-c2cc3n4c(-c5ccccc5)nn(-c5ccccc5)c4cnc-3n2)cc1,86.2% (inactive),44.3% (inactive),-8.19% (active),75.9% (inactive),26.4% (inactive),70.5% (inactive),45.7% (inactive),57.1% (inactive),63.3% (inactive),72.6% (inactive),62.6% (inactive),60.7% (inactive),24.5% (inactive),68.2% (inactive),59.5% (inactive),78.1% (inactive),86.4% (inactive),88.9% (inactive),–,–
CCOC(=O)c1sc2nc(-c3cccc(O)c3)nc(N3CCOCC3)c2c1C,43.7% (inactive),98.2% (inactive),21.1% (inactive),69.2% (inactive),58.5% (inactive),52.7% (inactive),71.8% (inactive),–,63.7% (inactive),78.9% (inactive),50.7% (inactive),25.4% (inactive),79.1% (inactive),58.3% (inactive),72.3% (inactive),97.8% (inactive),42.2% (inactive),29.1% (inactive),36.1% (inactive),–
COc1ccc(C(=O)c2sc3nc4c(c(-c5cccnc5)c3c2N)CCCC4)cc1OC,72.8% (inactive),74.3% (inactive),56.4% (inactive),71% (inactive),70.2% (inactive),59.6% (inactive),87.6% (inactive),70.2% (inactive),77.9% (inactive),–,69.8% (inactive),63.8% (inactive),90% (inactive),77.1% (inactive),82.8% (inactive),48.1% (inactive),55.5% (inactive),41.4% (inactive),–,–
COc1ccc2c(c1)O/C(=C\c1cccc(OCC(=O)Nc3nc4c(s3)CCCC4)c1)C2=O,84.8% (inactive),84.7% (inactive),29.3% (inactive),76.1% (inactive),73.1% (inactive),97.9% (inactive),76.1% (inactive),-100% (active),114% (inactive),–,53.8% (inactive),–,115% (inactive),97.4% (inactive),-100% (active),88.8% (inactive),-67.9% (active),25.3% (inactive),90.2% (inactive),–
CCc1c(Nc2ccccc2C)nc(N)[nH]c1=O,98.4% (inactive),110% (inactive),92.9% (inactive),110% (inactive),120% (inactive),107% (inactive),110% (inactive),107% (inactive),112% (inactive),109% (inactive),100% (inactive),90.7% (inactive),–,106% (inactive),90.9% (inactive),–,100% (inactive),99.4% (inactive),94.5% (inactive),–
COc1ccc(C(=O)c2sc3nc(C)cc(C)c3c2N)cc1OC,85.4% (inactive),88.2% (inactive),84.3% (inactive),79.6% (inactive),66% (inactive),93.4% (inactive),80.8% (inactive),96.5% (inactive),101% (inactive),–,102% (inactive),87.3% (inactive),88.7% (inactive),88.2% (inactive),99.5% (inactive),87.5% (inactive),98.2% (inactive),96.4% (inactive),–,–
COc1cccc(/C=N/NC(=O)c2ccccc2Nc2ccnc(C(F)(F)F)c2)c1O,28.4% (inactive),51.3% (inactive),19.6% (inactive),21.1% (inactive),17.1% (inactive),-33.1% (active),-24.2% (active),4.88% (active),23% (inactive),–,21.2% (inactive),7.6% (active),28.7% (inactive),5.22% (active),-2.16% (active),-13% (active),–,34.1% (inactive),10.5% (inactive),–
CCOC(=O)c1c(CN2CCN(C)CC2)nc2ccc(Cl)cc2c1-c1ccccc1,62.9% (inactive),18% (inactive),58.6% (inactive),86.8% (inactive),64.4% (inactive),18.3% (inactive),86.3% (inactive),–,-22.6% (active),80% (inactive),92.8% (inactive),47.3% (inactive),82.6% (inactive),91.7% (inactive),52.8% (inactive),90.7% (inactive),–,32.5% (inactive),66.4% (inactive),–
N#Cc1cnn(-c2nc3c(Cl)cccc3s2)c1N,91.8% (inactive),84.8% (inactive),77.7% (inactive),94.8% (inactive),88% (inactive),90.8% (inactive),89.2% (inactive),81.4% (inactive),102% (inactive),–,88.5% (inactive),83.2% (inactive),92.7% (inactive),67.4% (inactive),82.8% (inactive),97.1% (inactive),91.1% (inactive),92.4% (inactive),–,–
Cc1cc(C)nc(SC2=C(Nc3cccc(Cl)c3)C(=O)N(Cc3ccccc3)C2=O)n1,59.9% [30 µM] (inactive),53.6% [30 µM] (inactive),58.5% [30 µM] (inactive),94.4% [30 µM] (inactive),78.5% [30 µM] (inactive),50.1% [30 µM] (inactive),61.4% [30 µM] (inactive),67.6% [30 µM] (inactive),93.2% [30 µM] (inactive),75.9% [30 µM] (inactive),71.9% [30 µM] (inactive),34% [30 µM] (inactive),–,68.2% [30 µM] (inactive),66% [30 µM] (inactive),67.2% [30 µM] (inactive),26.2% [30 µM] (inactive),7.17% [30 µM] (active),56% [30 µM] (inactive),–
CN(C)CCN1C(=O)c2cccc3c(N)ccc(c23)C1=O,23.2% (inactive),13.5% (inactive),56.9% (inactive),27.3% (inactive),22.5% (inactive),-21.8% (active),33.1% (inactive),5.28% (active),71.2% (inactive),–,33.6% (inactive),26.8% (inactive),58.9% (inactive),12.8% (inactive),-7.49% (active),65.6% (inactive),10.5% (inactive),1.9% (active),30.5% (inactive),–
O=c1c(F)cn(Cc2ccccc2CCl)c(=O)n1Cc1ccccc1CCl,-57.6% (active),-83.7% (active),-5.72% (active),-23% (active),-71.6% (active),–,-82.6% (active),–,-65% (active),4.2% (active),-26.5% (active),-80.4% (active),-30.8% (active),-81.8% (active),-84.5% (active),76.3% (inactive),-42.9% (active),-40.3% (active),-4.31% (active),–
COc1ccc(/C=C/c2nc(-c3n[nH]c(=O)n3-c3ccccc3)c3ccccc3n2)cc1,93.8% (inactive),101% (inactive),81.7% (inactive),96.7% (inactive),99.5% (inactive),–,87.2% (inactive),97.2% (inactive),106% (inactive),–,91.5% (inactive),79.8% (inactive),108% (inactive),102% (inactive),84% (inactive),–,90% (inactive),95% (inactive),94.6% (inactive),–
CCOC(=O)n1cc(-c2nonc2-c2cn(C)c3ncccc23)c2ccccc21,60.2% (inactive),79.5% (inactive),61.6% (inactive),89.3% (inactive),83.2% (inactive),–,–,84.3% (inactive),104% (inactive),90.1% (inactive),87.1% (inactive),58.4% (inactive),98.3% (inactive),80.1% (inactive),58.1% (inactive),99% (inactive),86.6% (inactive),69.8% (inactive),61.2% (inactive),–
COc1ccccc1Nc1nc(-c2cc3cccc(C(F)(F)F)c3oc2=O)cs1,16% (inactive),3.1% (active),15% (inactive),26.7% (inactive),9.97% (active),–,–,–,–,26.8% (inactive),–,52% (inactive),67.9% (inactive),24.6% (inactive),9.18% (active),-9.67% (active),7.96% (active),14.9% (inactive),36.1% (inactive),–
C=CC(=O)Nc1cccc(-c2nc(SC)nc(Nc3cccc(OC)c3)c2C#N)c1,52.5% (inactive),56.9% (inactive),18% (inactive),66.9% (inactive),–,77% (inactive),78.1% (inactive),72.1% (inactive),87% (inactive),71.2% (inactive),44.6% (inactive),42.3% (inactive),78.9% (inactive),45.7% (inactive),44.9% (inactive),9.73% (active),57.5% (inactive),39.5% (inactive),72% (inactive),53.1% (inactive)
